# PubChem BioAssay AID1159580 (chemical genetic matrix, 2015)
# The campaign covered roughly 5,500 compounds. About 2,000 (36%) were called active. Inconclusive results (about 18%) are left out. This is one part of the list. Unmarked numbers belong to inactive results. Rule as the data show it: active = normalized growth mostly below about 0.91 (no sharp cut-off); inconclusive = no clear call, values can overlap the other calls; inactive = mostly above about 0.92.
# Test: chemical genetic growth profiling, strain panel (AID 1159580);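 also: tested at 20 µM; growth read once vehicle control cultures reached saturation at 30 °C; 1 = growth at the plate median or of vehicle wells; lower values mean less growth of the strain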
# Conditions: S. cerevisiae deletion strains, growth OD
smiles,measurement,setting,value
CC1C/C=C/C=C/C=C/C=C/C(O[C@@H]2O[C@H](C)[C@@H](O)[C@H](N)[C@@H]2O)CC2OC(O)(CC(O)CC3OC3/C=C/C(=O)O1)CC(O)C2C(=O)O (stereo not given in full),normalized growth,"locus YAL021C, strain ccr4, active compounds read low",1.02
same,normalized growth,"locus YAL026C, strain drs2, active compounds read low",0.94
same,normalized growth,"locus YAL030W, strain snc1, active compounds read low",1
same,normalized growth,"locus YBL061C, strain skt5, active compounds read low",1
same,normalized growth,"locus YBR009C, strain hhf1, active compounds read low",0.981
same,normalized growth,"locus YBR023C, strain chs3, active compounds read low",0.992
same,normalized growth,"locus YBR171W, strain sec66, active compounds read low",0.142 (active)
same,normalized growth,"locus YBR231C, strain swc5, active compounds read low",0.981
same,normalized growth,"locus YBR279W, strain paf1, active compounds read low",1
same,normalized growth,"locus YCL011C, strain gbp2, active compounds read low",0.989
same,normalized growth,"locus YCL016C, strain dcc1, active compounds read low",0.993
same,normalized growth,"locus YCL061C, strain MRC1, active compounds read low",0.802 (active)
same,normalized growth,"locus YCL069W, strain vba3, active compounds read low",1.01
same,normalized growth,"locus YCR088W, strain abp1, active compounds read low",0.126 (active)
same,normalized growth,"locus YDL005C, strain med2, active compounds read low",0.993
same,normalized growth,"locus YDL040C, strain nat1, active compounds read low",0.993
same,normalized growth,"locus YDR001C, strain nth1, active compounds read low",1
same,normalized growth,"locus YDR069C, strain doa4, active compounds read low",0.983
same,normalized growth,"locus YDR137W, strain rgp1, active compounds read low",1.01
same,normalized growth,"locus YDR159W, strain sac3, active compounds read low",0.958
same,normalized growth,"locus YDR195W, strain ref2",0.945
same,normalized growth,"locus YDR297W, strain sur2, active compounds read low",1
same,normalized growth,"locus YDR334W, strain swr1, active compounds read low",0.999
same,normalized growth,"locus YDR335W, strain msn5, active compounds read low",0.985
same,normalized growth,"locus YDR392W, strain spt3, active compounds read low",0.848
same,normalized growth,"locus YEL003W, strain gim4, active compounds read low",0.991
same,normalized growth,"locus YEL037C, strain rad23, active compounds read low",0.992
same,normalized growth,"locus YEL061C, strain CIN8 (second series), active compounds read low",0.984
same,normalized growth,"locus YER015W, strain faa2, active compounds read low",0.823 (active)
same,normalized growth,"locus YER016W, strain bim1, active compounds read low",0.978
same,normalized growth,"locus YER111C, strain swi4, active compounds read low",0.981
same,normalized growth,"locus YER155C, strain BEM2 (second series), active compounds read low",0.711 (active)
same,normalized growth,"locus YFR010W, strain ubp6, active compounds read low",0.982
same,normalized growth,"locus YGL167C, strain pmr1, active compounds read low",0.984
same,normalized growth,"locus YGL173C, strain kem1, active compounds read low",0.997
same,normalized growth,"locus YGL227W, strain vid30, active compounds read low",0.0655 (active)
same,normalized growth,"locus YGL240W, strain doc1, active compounds read low",0.996
same,normalized growth,"locus YGL253W, strain hxk2, active compounds read low",0.973
same,normalized growth,"locus YHR013C, strain ard1, active compounds read low",0.957
same,normalized growth,"locus YHR027C, strain rpn1, active compounds read low",1
same,normalized growth,"locus YHR030C, strain SLT2, active compounds read low",0.972
same,normalized growth,"locus YHR079C, strain IRE1, active compounds read low",0.975
same,normalized growth,"locus YHR142W, strain chs7, active compounds read low",1.02
same,normalized growth,"locus YJL092W, strain hpr5, active compounds read low",0.964
same,normalized growth,"locus YJL095W, strain BCK1 (second series), active compounds read low",1
same,normalized growth,"locus YJL095W, strain BCK1, active compounds read low",1
same,normalized growth,"locus YJL115W, strain asf1, active compounds read low",1
same,normalized growth,"locus YJL129C, strain trk1, active compounds read low",0.949
same,normalized growth,"locus YJL154C, strain vps35, active compounds read low",0.995
same,normalized growth,"locus YJL164C, strain tpk1, active compounds read low",1.01
same,normalized growth,"locus YJL166W, strain qcr8, active compounds read low",0.992
same,normalized growth,"locus YJL187C, strain SWE1, active compounds read low",1
same,normalized growth,"locus YJR066W, strain TOR1, active compounds read low",0.943
same,normalized growth,"locus YKL160W, strain elf1, active compounds read low",1.04
same,normalized growth,"locus YKR026C, strain gcn3, active compounds read low",0.296 (active)
same,normalized growth,"locus YKR091W, strain srl3, active compounds read low",0.999
same,normalized growth,"locus YLL001W, strain dnm1, active compounds read low",0.982
same,normalized growth,"locus YLL026W, active compounds read low",1
same,normalized growth,"locus YLL041C, strain sdh2, active compounds read low",0.998
same,normalized growth,"locus YLR027C, strain aat2, active compounds read low",1
same,normalized growth,"locus YLR113W, strain HOG1, active compounds read low",1.02
same,normalized growth,"locus YLR221C, strain rsa3, active compounds read low",1.02
same,normalized growth,"locus YLR258W, strain gsy2, active compounds read low",0.977
same,normalized growth,"locus YLR262C, strain YPT6 (second series), active compounds read low",1.01
same,normalized growth,"locus YLR320W, strain mms22, active compounds read low",1
same,normalized growth,"locus YLR342W, strain FKS1, active compounds read low",0.994
same,normalized growth,"locus YLR357W, strain rsc2, active compounds read low",0.427 (active)
same,normalized growth,"locus YLR370C, strain arc18, active compounds read low",1.02
same,normalized growth,"locus YLR384C, strain iki3, active compounds read low",0.994
same,normalized growth,"locus YML120C, strain ndi1, active compounds read low",1.01
same,normalized growth,"locus YMR058W, strain fet3, active compounds read low",0.921
same,normalized growth,"locus YMR125W, strain sto1, active compounds read low",0.0829 (active)
same,normalized growth,"locus YMR129W, active compounds read low",0.987
same,normalized growth,"locus YMR205C, strain PFK2, active compounds read low",0.985
same,normalized growth,"locus YMR231W, strain pep5, active compounds read low",0.997
same,normalized growth,"locus YNL071W, strain lat1, active compounds read low",1
same,normalized growth,"locus YNL183C, strain NPR1, active compounds read low",0.956
same,normalized growth,"locus YNL209W, strain ssb2, active compounds read low",0.999
same,normalized growth,"locus YNL248C, strain rpa49, active compounds read low",0.544 (active)
same,normalized growth,"locus YNL322C, strain KRE1 (second series), active compounds read low",1
same,normalized growth,"locus YNR049C, strain mso1, active compounds read low",0.994
same,normalized growth,"locus YOR001W, strain rrp6, active compounds read low",1.01
same,normalized growth,"locus YOR070C, strain gyp1, active compounds read low",0.998
same,normalized growth,"locus YOR080W, strain dia2, active compounds read low",1
same,normalized growth,"locus YOR083W, strain WHI5, active compounds read low",1.03
same,normalized growth,"locus YOR106W, strain vam3, active compounds read low",1.03
same,normalized growth,"locus YOR231W, strain MKK1, active compounds read low",0.963
same,normalized growth,"locus YOR265W, strain rbl2, active compounds read low",0.999
same,normalized growth,"locus YOR270C, strain vph1, active compounds read low",0.948
same,normalized growth,"locus YOR290C, strain snf2, active compounds read low",0.953
same,normalized growth,"locus YPL051W, strain arl3, active compounds read low",1
same,normalized growth,"locus YPL078C, strain atp4, active compounds read low",1.02
same,normalized growth,"locus YPL106C, strain sse1, active compounds read low",1.01
same,normalized growth,"locus YPL240C, strain hsp82, active compounds read low",1
same,normalized growth,"locus YPL256C, strain CLN2, active compounds read low",0.991
